Laboratory results: PubChem BioAssay (NCATS)
Inconclusive results are not listed. A call without a number means that no potency is given here. Calls of active or inactive are those of the source. Unless noted, the call rests on the fitted dose curve; in most records, active means well fitted curve in the direction sought with a large enough effect; inconclusive means small, poorly fitted or top-dose-only effect, or another doubt; inactive means no such curve, though single readings can be large; an effect the other way counts as inactive or inconclusive. Positions of bridges follow the written chain, without caps; N, C: chain ends. Non-standard residues stand in square brackets, D forms with d. Residues, ends and D or L forms follow the SMILES beside them. ξ: configuration not given here. *: point of attachment. ξDab(CH2SO3H) = NC(CCNCS(=O)(=O)O)C(=O)O; Octanoyl(6-Me) = CCC(C)CCCCC(=O)*; Dab = NCC[CH](N)C(=O)O

Legend:
Furin (Homo sapiens) = Furin (Homo sapiens) (UniProt P09958); experiment: Furin counterscreen qHTS for Zika virus inhibitors (AID 1347149); further: nearly all actives have a fitted effect of over 70% in size; further: potency means the concentration at half of the fitted maximal effect;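 on activity change, negative = inhibition: purified recombinant full-length human furin enzyme at 5 nM; fluorescence gain from furin cutting a BOC-RVRR-AMC peptide substrate over 15 min; top concentration of the series differs between compounds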
Sequence of Furin (Homo sapiens) (P09958 whole entry, looked up): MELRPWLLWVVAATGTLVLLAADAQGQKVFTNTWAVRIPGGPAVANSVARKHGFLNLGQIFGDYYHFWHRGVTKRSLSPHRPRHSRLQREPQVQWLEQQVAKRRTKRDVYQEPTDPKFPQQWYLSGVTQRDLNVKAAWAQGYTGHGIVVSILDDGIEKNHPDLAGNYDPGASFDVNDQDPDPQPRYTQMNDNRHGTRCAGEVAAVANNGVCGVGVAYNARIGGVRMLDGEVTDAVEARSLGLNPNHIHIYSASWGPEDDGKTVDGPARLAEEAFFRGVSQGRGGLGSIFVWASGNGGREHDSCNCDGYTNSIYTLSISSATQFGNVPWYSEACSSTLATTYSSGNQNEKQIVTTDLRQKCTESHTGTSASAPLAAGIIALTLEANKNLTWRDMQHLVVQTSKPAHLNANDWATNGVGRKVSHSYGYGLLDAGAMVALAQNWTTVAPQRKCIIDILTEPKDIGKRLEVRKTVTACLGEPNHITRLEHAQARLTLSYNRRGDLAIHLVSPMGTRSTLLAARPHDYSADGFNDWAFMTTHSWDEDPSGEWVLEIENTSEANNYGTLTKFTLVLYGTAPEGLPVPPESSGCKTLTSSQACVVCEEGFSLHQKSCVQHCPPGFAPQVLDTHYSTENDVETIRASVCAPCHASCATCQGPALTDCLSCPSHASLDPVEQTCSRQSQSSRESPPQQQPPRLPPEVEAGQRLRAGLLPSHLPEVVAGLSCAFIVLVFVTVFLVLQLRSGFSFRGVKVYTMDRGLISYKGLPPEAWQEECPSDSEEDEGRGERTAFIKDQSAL
Outline: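 Fluorogenic cleavage of BOC-RVRR-AMC (2 microM final, Km ~15 µM) was monitored (ex 340, em 450 nm) at 37C after 15 min RT preincubation of 5 nM furin with compounds in HEPES pH 7.0 buffer with CaCl2 and Triton X-100. Percent inhibition was fitted to a 4-parameter Hill curve.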

[1] = tested on: Zika virus NS2B-NS3 protease (linked); experiment: 384 well plate NINDS AMC confirmatory qHTS for Zika virus inhibitors (AID 1347163); further: nearly all actives have a fitted effect of over 50% in size; further: potency means the concentration at half of the fitted maximal effect;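 on activity change, negative = inhibition: linked protease at 5 30 or 60 nM final depending on run; fluorescence of AMC released from Ac-VKTGKR-AMC peptide cleaved by the protease; top concentration of the series differs between compounds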
Outline: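 Linked protease 5/30/60 nM final; cpds up to 1 mM final, ~15 min preinc. Substrate Ac-VKTGKR-AMC 30 microM final. RT, dark, 25 min; FI ex 355/em 460; normalized to no-enzyme/no-inhibitor ctrls.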

[2] = tested on: Zika virus NS2B-NS3 protease (linked construct); experiment: 384 well plate NINDS Rhodamine confirmatory qHTS for Zika virus inhibitors (AID 1347164);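 further: fluorescence from protease cleavage of Ac-LKRR-rhodamine 110 substrate; nearly all actives have a fitted effect of over 65% in size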; further: potency means the concentration at half of the fitted maximal effect; on activity change, negative = inhibition: top concentration of the series differs between compounds
Outline: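 Linked protease at a final 5 nM, 30 nM or 60 nM was preincubated ~15 min with compounds, then given 10 microM Ac-LKRR-Rhodamine 110. Fluorescence (ex 485/em 538 nm) after 25 min in the dark at room temperature.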

[3] = Tertiary RLuc qRT-PCR qHTS assay for Zika virus inhibitors (AID 1347169); further: nearly all actives have a fitted effect of over 55% in size; further: potency means the concentration at half of the fitted maximal effect; on activity change, negative = inhibition: top concentration of the series differs between compounds
Outline: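 Vero cells (1,000 per well) plated overnight at 37 degrees C, treated with compound in DMSO, then infected with recombinant ZIKV-RLuc (Cambodian) at MOI 1-2 for 48-72 hrs. Live-cell Renilla luciferase substrate added; luminescence read after 1-1.5 hrs.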

[4] = Confirmatory screen NINDS Rhodamine qHTS for Zika virus inhibitors (AID 1347161); further: potency means the concentration at half of the fitted maximal effect; nearly all actives have a fitted effect of over 60% in size
Outline: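 Rhodamine110-peptide cleavage (1.5 µM substrate) by 25 nM linked NS2B-NS3 enzyme at pH 8.0 (Tris, Tween 20), after 15 min RT preincubation with compounds; 15-min fluorescence change normalized to controls and Hill-fitted.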

[5] = molecular target: Rap guanine nucleotide exchange factor 3 (Homo sapiens) (UniProt O95398); experiment: Confirmatory qHTS for antagonist of cAMP-regulated guanine nucleotide exchange factor 3 (EPAC1) (AID 1645880); further: nearly all actives have a fitted effect of over 55% in size
Sequence of Rap guanine nucleotide exchange factor 3 (Homo sapiens) (O95398 whole entry, looked up): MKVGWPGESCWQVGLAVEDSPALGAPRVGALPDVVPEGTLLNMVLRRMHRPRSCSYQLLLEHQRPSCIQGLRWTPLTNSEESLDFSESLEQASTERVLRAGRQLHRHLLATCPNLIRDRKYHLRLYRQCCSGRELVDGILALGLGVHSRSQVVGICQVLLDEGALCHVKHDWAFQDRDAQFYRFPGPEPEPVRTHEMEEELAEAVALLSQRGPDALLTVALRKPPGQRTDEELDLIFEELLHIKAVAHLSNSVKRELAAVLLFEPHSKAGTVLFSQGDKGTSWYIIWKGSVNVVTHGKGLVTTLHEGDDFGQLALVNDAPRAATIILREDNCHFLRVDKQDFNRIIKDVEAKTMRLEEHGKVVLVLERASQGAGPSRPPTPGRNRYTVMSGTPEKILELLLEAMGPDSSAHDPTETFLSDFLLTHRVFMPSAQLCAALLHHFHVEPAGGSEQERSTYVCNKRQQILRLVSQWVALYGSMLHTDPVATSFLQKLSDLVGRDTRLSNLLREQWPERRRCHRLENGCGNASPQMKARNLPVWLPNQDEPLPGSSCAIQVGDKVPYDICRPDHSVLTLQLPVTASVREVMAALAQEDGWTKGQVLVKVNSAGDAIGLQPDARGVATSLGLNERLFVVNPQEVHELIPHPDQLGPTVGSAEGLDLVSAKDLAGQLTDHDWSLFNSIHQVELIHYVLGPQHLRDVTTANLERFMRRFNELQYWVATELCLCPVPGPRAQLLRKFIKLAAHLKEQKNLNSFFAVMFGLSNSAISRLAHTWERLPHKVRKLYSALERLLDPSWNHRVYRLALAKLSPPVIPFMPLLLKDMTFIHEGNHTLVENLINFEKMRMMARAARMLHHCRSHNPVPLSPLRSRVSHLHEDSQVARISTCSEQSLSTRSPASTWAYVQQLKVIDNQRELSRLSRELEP
Outline: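 Nucleotide exchange uses 100 nM EPAC1, 250 nM RAP1B-BODIPY-GDP and 50 uM GDP, with compounds in a concentration-titration series. After 5 min at room temperature, fluorescence (480 nm ex/540 nm em) is read every 5 min for 30 min. Data are normalized to control ATA and DMSO.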

[6] = molecular target: Rap guanine nucleotide exchange factor 4 (Homo sapiens) (UniProt Q8WZA2); experiment: Confirmatory qHTS for agonist of cAMP-regulated guanine nucleotide exchange factor 4 (EPAC2) (AID 1645884);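 further: nucleotide exchange releases bodipy-GDP from Rap1 and this lowers its fluorescence; nearly all actives have a fitted effect of over 65% in size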
Sequence of Rap guanine nucleotide exchange factor 4 (Homo sapiens) (Q8WZA2 whole entry, looked up): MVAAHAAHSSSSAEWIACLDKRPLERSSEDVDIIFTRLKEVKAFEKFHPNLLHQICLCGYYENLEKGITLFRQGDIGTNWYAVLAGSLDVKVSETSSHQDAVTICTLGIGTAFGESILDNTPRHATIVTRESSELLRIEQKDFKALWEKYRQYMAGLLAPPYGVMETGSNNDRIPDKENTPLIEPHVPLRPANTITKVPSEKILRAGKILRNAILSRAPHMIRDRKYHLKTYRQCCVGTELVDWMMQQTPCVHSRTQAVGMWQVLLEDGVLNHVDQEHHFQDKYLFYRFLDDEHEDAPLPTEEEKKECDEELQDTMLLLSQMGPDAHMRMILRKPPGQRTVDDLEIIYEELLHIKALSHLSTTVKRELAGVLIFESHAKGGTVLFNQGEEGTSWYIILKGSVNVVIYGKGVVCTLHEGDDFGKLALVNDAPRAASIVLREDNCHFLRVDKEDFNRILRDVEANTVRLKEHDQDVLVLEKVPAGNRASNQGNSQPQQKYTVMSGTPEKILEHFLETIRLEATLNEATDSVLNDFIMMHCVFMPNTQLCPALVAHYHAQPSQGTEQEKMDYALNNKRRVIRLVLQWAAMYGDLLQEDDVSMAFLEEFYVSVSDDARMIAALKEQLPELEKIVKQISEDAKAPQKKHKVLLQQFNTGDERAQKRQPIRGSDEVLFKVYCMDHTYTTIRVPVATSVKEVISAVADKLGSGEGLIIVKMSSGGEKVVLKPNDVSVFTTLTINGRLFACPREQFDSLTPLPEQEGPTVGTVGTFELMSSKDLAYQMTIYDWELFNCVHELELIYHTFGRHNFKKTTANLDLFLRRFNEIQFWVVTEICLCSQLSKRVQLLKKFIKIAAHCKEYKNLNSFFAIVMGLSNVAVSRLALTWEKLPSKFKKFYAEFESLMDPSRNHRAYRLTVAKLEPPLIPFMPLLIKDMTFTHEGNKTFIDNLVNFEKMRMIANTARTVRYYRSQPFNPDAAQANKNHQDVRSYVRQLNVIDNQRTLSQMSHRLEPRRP

[7] = molecular target: Rap guanine nucleotide exchange factor 4 (Homo sapiens) (UniProt Q8WZA2); experiment: Confirmatory qHTS for antagonist of cAMP-regulated guanine nucleotide exchange factor 4 (EPAC2) (AID 1645885); further: nearly all actives have a fitted effect of over 25% in size; further: potency means the concentration at half of the fitted maximal effect
[8] = molecular target: Rap guanine nucleotide exchange factor 3 (Homo sapiens) (UniProt O95398); experiment: Counterscreen qHTS for antagonist of cAMP-regulated guanine nucleotide exchange factor 3 (EPAC1) (AID 1645888);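 further: fluorescence loss as bound BODIPY-GDP is released from Rap1B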
Outline: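 Measured: fluorescence of BODIPY-GDP bound to Rap1B, which falls as exchange proceeds. Conditions include 50 uM competing GDP, 5 and 30 min reads, and a later cAMP challenge for antagonist detection.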

[9] = molecular target: Rap guanine nucleotide exchange factor 3 (Homo sapiens) (UniProt O95398); experiment: Confirmatory qHTS for agonist of cAMP-regulated guanine nucleotide exchange factor 3 (EPAC1) (AID 1645881);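 further: EPAC1 catalysed release of BODIPY-GDP from Rap1B seen as fluorescence loss; nearly all actives have a fitted effect of over 75% in size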
[10] = Vero cells viability qHTS for Zika virus inhibitors (AID 1347167)
Outline: (§1)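 Counter-screen for cytotoxicity of hits from NS2B-NS3 protease qHTS. Overnight-attached cells (2.5 x 10^5 cells/mL, DMEM/4% FBS) were dosed in titration, incubated 24 to 48 hours, then assayed by CellTiter Glo.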

[11] = HepG2 cells viability qHTS for Zika virus inhibitors (AID 1347168)
Outline: as §1

[12] = tested on: Zika virus NS2B-NS3 protease (linked construct); experiment: Confirmatory screen NINDS AMC qHTS for Zika virus inhibitors (AID 1347152); further: potency means the concentration at half of the fitted maximal effect; nearly all actives have a fitted effect of over 70% in size
Outline: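 Purified NS2B-NS3 protease with NS2B hydrophilic domain linked to NS3 protease domain by flexible linker, 1 nM final in 10 mM Tris-HCl pH 8.0, 0.01% Tween 20. Compounds preincubated 15 min, room temperature; Bz-Nle-KRR-AMC 10 microM (Km 18.3 µM); 15-min fluorescence change, 4-parameter Hill fit.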

[13] = tested on: Zika virus NS2B-NS3 protease (unlinked complex); experiment: Confirmatory screen GU AMC qHTS for Zika virus inhibitors (AID 1347153);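 further: enzyme at 25 nM with substrate at 10 µM below its Km of 18.3 µM; potency means the concentration at half of the fitted maximal effect; nearly all actives have a fitted effect of over 70% in size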
Outline: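 Compounds were preincubated 15 min at room temperature with 25 nM noncovalent NS2B-NS3 protease at pH 8.0; AMC substrate added at 10 microM and 15-min fluorescence gain (340/450 nm) converted to percent inhibition, fitted 4-parameter.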

[14] = tested on: Zika virus NS2B-NS3 protease; experiment: Primary screen GU AMC qHTS for Zika virus inhibitors (AID 1347154); further: potency means the concentration at half of the fitted maximal effect; nearly all actives have a fitted effect of over 70% in size
Outline: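 Unlinked Zika NS2B hydrophilic domain/NS3 protease domain noncovalent complex (25 nM final) in 10 mM Tris-HCl pH 8.0, 0.01% Tween 20, with AMC peptide substrate. Fluorescence (ex 340, em 450 nm) change over 15 min, room temperature; percent inhibition fitted to 4-parameter Hill equation.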

[15] = Primary qHTS for small molecule stabilizers of the endoplasmic reticulum resident proteome: Secreted ER Calcium Modulated Protein (SERCaMP) assay (AID 1508630)
Outline: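 GLuc-SERCaMP-expressing SH-SY5Y cells, pretreated 16 h with compound, are challenged with thapsigargin to empty ER calcium stores; after 4 h, coelenterazine is added directly to the medium and luminescence is imaged.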

[16] = AP1 Signaling Pathway (AID 357; active means well fitted curve in either direction with a large enough effect, not every such curve was filed as active;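 further: ME-180 reporter cells stimulated with EGF at its EC50 level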); conditions: ME-180 AP-1-bla reporter, EGF-induced, beta-lactamase ratio, 5 h; at 17.2 µM (top of the series)
Outline: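 Titration-series screen for positive or negative modulators of EC50 EGF-induced signaling in ME-180 cells carrying an AP-1-driven beta-lactamase reporter. After 5 hours at 37 degrees Celsius, CCF4 460nm/530nm emission ratio gave %Activity; AC50 values derived.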

[17] = Stat Signaling Pathway (AID 446; active means well fitted curve in either direction with a large enough effect, not every such curve was filed as active;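 further: ME-180 cervical cancer cells given 40 pM IL-6 alongside compound; SIE-controlled beta-lactamase reporter measured as 460/530 nm FRET emission ratio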); conditions: ME-180 SIE beta-lactamase reporter, IL-6 stimulated, 5 h; at 17.2 µM (top of the series)
Outline: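 Reporter line: ME-180 cervical carcinoma, SIE-beta-lactamase. Treatment: compound with 40 pM IL-6, 5 hrs, 37 C, in low-serum OPTI-MEM with 10 mM HEPES pH 7.3. Detection: 460/530 nm fluorescence.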

[18] = molecular target: Glucocorticoid receptor (Homo sapiens) (UniProt P04150); experiment: GR-EFC Redistribution (AID 451; calls by dose curve; further: potency means the concentration at half of the fitted maximal effect); conditions: CHO-K1 GR-EFC translocation, beta-gal luminescence, 2 h
Sequence of Glucocorticoid receptor (Homo sapiens) (P04150 whole entry, looked up, the tested form may be a part): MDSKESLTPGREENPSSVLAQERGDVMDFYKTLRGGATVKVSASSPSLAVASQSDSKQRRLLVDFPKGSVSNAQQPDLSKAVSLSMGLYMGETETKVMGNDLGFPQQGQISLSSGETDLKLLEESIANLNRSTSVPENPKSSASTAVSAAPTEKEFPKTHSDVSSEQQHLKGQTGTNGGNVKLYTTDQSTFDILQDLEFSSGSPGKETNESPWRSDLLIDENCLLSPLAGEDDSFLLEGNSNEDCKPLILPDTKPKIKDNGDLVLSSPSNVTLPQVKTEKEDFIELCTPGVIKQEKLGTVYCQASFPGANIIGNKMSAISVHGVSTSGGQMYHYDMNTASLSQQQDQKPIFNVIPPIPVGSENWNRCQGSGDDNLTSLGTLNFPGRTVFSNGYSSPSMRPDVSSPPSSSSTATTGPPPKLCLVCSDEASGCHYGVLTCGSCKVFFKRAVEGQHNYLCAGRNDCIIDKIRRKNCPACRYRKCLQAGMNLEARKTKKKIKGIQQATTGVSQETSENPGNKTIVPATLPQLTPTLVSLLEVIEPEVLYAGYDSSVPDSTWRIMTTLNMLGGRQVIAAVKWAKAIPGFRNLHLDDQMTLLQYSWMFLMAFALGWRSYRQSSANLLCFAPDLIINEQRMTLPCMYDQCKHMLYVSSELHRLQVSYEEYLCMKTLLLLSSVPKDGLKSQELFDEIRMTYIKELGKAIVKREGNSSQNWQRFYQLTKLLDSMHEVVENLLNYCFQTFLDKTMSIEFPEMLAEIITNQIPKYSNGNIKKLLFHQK
Outline: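 CHO-K1 cells stably expressing nuclear-localized β-gal enzyme acceptor and GR fused C-terminally to the enzyme donor fragment; ligand-driven nuclear translocation restores β-gal by complementation. Compounds titrated up to 46 uM final, 2 h at 37 °C; luminescence read.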

[19] = molecular target: Mitogen-activated protein kinase 10 (Mus musculus) (UniProt Q61831); experiment: JNK3 AlphaScreen Assay (AID 530; active means well fitted curve in either direction with a large enough effect, not every such curve was filed as active;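 further: kinase came from lysate of stimulated human HepG2 cells; signal reports phosphorylation of biotinylated GST-cJun 1-79 at Ser73 with 10 µM ATP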)
Outline: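 JNK3 came from HepG2 lysates pre-activated with IL-1beta and TNF-alpha and phosphorylated biotinylated GST-cJun (1-79) at 10 uM ATP, pH 7.6, room temperature. Compounds were titrated. AlphaScreen signal used anti-phospho-cJun (Ser73) antibody.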

[20] = molecular target: 3',5'-cyclic-AMP phosphodiesterase 4B (Homo sapiens) (UniProt Q07343); experiment: qHTS Assay for Inhibitors of PDE-IV (AID 607; active means well fitted activation curve with a large enough effect in the main read-out, with a control signal flat, not every such curve was filed as active)
Sequence of 3',5'-cyclic-AMP phosphodiesterase 4B (Homo sapiens) (Q07343 whole entry, looked up): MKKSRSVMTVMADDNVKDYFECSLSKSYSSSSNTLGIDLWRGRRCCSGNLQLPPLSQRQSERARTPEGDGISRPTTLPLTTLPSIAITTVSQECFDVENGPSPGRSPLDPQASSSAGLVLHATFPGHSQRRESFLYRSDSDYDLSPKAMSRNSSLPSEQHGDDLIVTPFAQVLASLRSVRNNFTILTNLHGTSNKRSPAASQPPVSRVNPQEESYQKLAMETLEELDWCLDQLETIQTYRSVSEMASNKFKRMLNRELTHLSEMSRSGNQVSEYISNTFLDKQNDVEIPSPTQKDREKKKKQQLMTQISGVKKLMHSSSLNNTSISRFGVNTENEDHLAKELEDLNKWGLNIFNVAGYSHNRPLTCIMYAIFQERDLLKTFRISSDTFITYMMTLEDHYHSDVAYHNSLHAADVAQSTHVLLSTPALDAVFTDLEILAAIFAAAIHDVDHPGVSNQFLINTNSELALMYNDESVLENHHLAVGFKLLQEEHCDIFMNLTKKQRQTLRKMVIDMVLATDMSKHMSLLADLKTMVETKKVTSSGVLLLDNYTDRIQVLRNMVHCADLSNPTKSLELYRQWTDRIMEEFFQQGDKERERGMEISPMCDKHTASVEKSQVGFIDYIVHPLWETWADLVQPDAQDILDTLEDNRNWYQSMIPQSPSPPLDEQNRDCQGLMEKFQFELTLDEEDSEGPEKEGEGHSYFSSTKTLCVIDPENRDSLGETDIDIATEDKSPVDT
Outline: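 Cell-based read-out of cAMP via a modified cyclic nucleotide-gated channel and membrane potential dye (535/590 nm) in HEK293 cells expressing PDE4 endogenously. Compounds tested up to 22.9 uM final; 100 uM RO 20-1724 reference.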

[21] = qHTS Assay for Lipid Storage Modulators (AID 1519; calls by dose curve); conditions: Drosophila S3 cells, BODIPY lipid droplet/cell ratio, laser cytometry, cells loaded with oleic acid
Outline: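 Cells seeded at 5,000 per well were treated with compounds over a concentration series and loaded with oleic acid (400 uM, as added). Lipid droplet fluorescence (488 nm excitation, 500-530 nm channel) was read by laser-scanning cytometry and normalized to 20 uM Triacsin C.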

[22] = molecular target: Ubiquitin carboxyl-terminal hydrolase 1 (Homo sapiens) (UniProt O94782); experiment: Inhibitors of USP1/UAF1: Pilot qHTS (AID 504865);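 further: rhodamine fluorescence freed from ubiquitin-rhodamine substrate followed over time; top concentration of the series differs between compounds; nearly all actives have a fitted effect of over 35% in size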
Sequence of Ubiquitin carboxyl-terminal hydrolase 1 (Homo sapiens) (O94782 whole entry, looked up): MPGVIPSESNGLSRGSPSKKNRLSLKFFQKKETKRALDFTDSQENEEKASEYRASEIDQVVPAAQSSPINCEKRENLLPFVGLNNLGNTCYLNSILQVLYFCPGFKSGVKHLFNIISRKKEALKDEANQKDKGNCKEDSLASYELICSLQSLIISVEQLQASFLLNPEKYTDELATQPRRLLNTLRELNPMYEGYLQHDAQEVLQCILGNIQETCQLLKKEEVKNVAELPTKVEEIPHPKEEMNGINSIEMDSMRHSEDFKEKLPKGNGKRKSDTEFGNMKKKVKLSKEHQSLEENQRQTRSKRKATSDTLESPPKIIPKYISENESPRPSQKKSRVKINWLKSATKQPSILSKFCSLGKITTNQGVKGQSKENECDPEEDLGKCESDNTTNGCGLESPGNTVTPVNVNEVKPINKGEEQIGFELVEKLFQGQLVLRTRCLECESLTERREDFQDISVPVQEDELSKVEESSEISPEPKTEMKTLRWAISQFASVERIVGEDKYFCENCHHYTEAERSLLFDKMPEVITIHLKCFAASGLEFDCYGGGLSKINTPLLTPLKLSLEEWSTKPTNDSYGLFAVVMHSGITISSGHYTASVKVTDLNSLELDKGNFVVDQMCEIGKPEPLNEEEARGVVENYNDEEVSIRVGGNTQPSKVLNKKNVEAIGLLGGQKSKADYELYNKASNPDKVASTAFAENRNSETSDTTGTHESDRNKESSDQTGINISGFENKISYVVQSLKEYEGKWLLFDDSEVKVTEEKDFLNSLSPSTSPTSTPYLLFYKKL
Outline: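 USP1/UAF1 complex (1nM) preincubated with compound 15 min at room temperature, then Ub-Rho substrate (150nM final) added. Fluorescence read kinetically at 480/540 nm, 6 reads every 60 seconds. Buffer: 50mM HEPES pH 7.8, 0.5mM EDTA, 0.1 mg/ml BSA, 1mM TCEP, 0.01% Tween-20.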

## CCC(C)CCCCC(=O)NC(CCNCS(=O)(=O)O)C(=O)NC(C(=O)NC(CCNCS(=O)(=O)O)C(=O)NC1CCNC(=O)C(C(C)O)NC(=O)C(CCNCS(=O)(=O)O)NC(=O)C(CCNCS(=O)(=O)O)NC(=O)C(CC(C)C)NC(=O)C(CC(C)C)NC(=O)C(CCNCS(=O)(=O)O)NC1=O)C(C)O (configuration not stated) ({Octanoyl(6-Me)}-[ξDab(CH2SO3H)]T[ξDab(CH2SO3H)][Dab][ξDab(CH2SO3H)]LL[ξDab(CH2SO3H)][ξDab(CH2SO3H)]T; lactam 4-C; configuration not given here)
Furin (Homo sapiens)
  Potency: inactive
[1]
  Potency: 25.1 µM (active)
[2]
  Potency: 3.55 µM (active)
[3]
  Potency: inactive

## COc1cccc(C(=O)Nc2ccc(C(=O)OCc3cc(=O)n4nc(C5CC5)sc4n3)cc2)c1
Furin (Homo sapiens)
  Potency: 41.8 µM (active)
[1]
  Potency: inactive
[2]
  Potency: inactive

## CCCCCCc1cc2cc(-c3nnc(-c4cccc(Cl)c4)o3)c(=O)oc2cc1O
Furin (Homo sapiens)
  Potency: inactive
[4]
  Potency: 3.55 µM (active)
[5]
  Potency: inactive
[6]
  outcome: inactive
[7]
  Potency: 7.57 µM (active)
[8]
  outcome: inactive

## O=C(Nc1ccc(C(=O)OCc2cc(=O)n3c4c(sc3n2)CCCC4)cc1)c1ccc(F)cc1
Furin (Homo sapiens)
  Potency: 66.3 µM (active)
[1]
  Potency: inactive
[3]
  Potency: inactive

## O=C(OCc1cc(=O)n2nc(C3CC3)sc2n1)c1cccc(NC(=O)c2ccccc2Cl)c1
Furin (Homo sapiens)
  Potency: inactive
[3]
  Potency: inactive

## CC(Oc1ccccc1)C(=O)Nc1ccc(C(=O)OCc2cc(=O)n3nc(C4CC4)sc3n2)cc1 (configuration not stated)
Furin (Homo sapiens)
  Potency: inactive
[1]
  Potency: inactive
[2]
  Potency: inactive
[3]
  Potency: inactive

## CCOC(=O)c1ccc(NC(=O)CSc2nc(-c3ccc(OC)cc3)cc(C(F)(F)F)c2C#N)cc1
Furin (Homo sapiens)
  Potency: inactive
[5]
  Potency: inactive
[9]
  outcome: inactive
[6]
  outcome: inactive
[7]
  Potency: inactive
[8]
  outcome: inactive

## CC1OC(OC2C(O)CC(OC3C(O)CC(OC4CCC5(C)C(CCC6C5CC(O)C5(C)C(C7=CC(=O)OC7)CCC65O)C4)OC3C)OC2C)CC(O)C1O (configuration not stated)
Furin (Homo sapiens)
  Potency: inactive
[10]
  Potency: inactive
[11]
  Potency: inactive
[3]
  Potency: 0.214 µM (active)

## CCCCOc1ccc(C2C(=O)N(C3CCCCC3)CC(=O)N2C2CCCCC2)cc1 (configuration not stated)
Furin (Homo sapiens)
  Potency: inactive
[10]
  Potency: inactive
[11]
  Potency: inactive
[3]
  Potency: inactive

## CCCCc1nn(-c2ccccc2C(F)(F)F)c(=O)n1Cc1ccc(-c2ccccc2S(=O)(=O)NC(=O)c2sccc2C)cc1
[12]
  Potency: 24.1 µM (active)
[13]
  Potency: 21.5 µM (active)
[14]
  Potency: 21.2 µM (active)
[4]
  Potency: 4.41 µM (active)
[2]
  Potency: 28.2 µM (active)
[10]
  Potency: inactive
[11]
  Potency: inactive
[15]
  Potency: inactive

## CC[C@@H]1O[C@]2(C=C[C@@H]1C)C[C@H]1C[C@H](CC=C(C)[C@@H](O[C@@H]3C[C@H](OC)[C@H](O[C@@H]4C[C@H](OC)[C@H](O)[C@H](C)O4)[C@H](C)O3)[C@@H](C)C=CC=C3CO[C@@H]4[C@@H](O)C(C)=C[C@@H](C(=O)O1)[C@]34O)O2
[16]
  activity change, negative = inhibition: 6.2% (inactive)
[17]
  activity, negative = inhibition: -5.99% (inactive)
[18]
  Potency: > 20.6 µM (inactive)
[19]
  Potency: inactive
[20]
  Potency: inactive
[21]; at 25.7 µM (top of the series)
  activity change, negative = inhibition: -16.6% (inactive)
[21]; measured here: cell count channel max response
  max response: -4.3%
[21]; measured here: lipid channel max response
  max response: -18.8%
[22]
  Potency: inactive
Furin (Homo sapiens)
  Potency: inactive
[10]
  Potency: inactive
[11]
  Potency: inactive
[3]
  Potency: 9.97 µM (active)
